Test results from PubChem BioAssay.
Several values for one entry are separate records, joined by “and”; a condition that tells them apart may be missing. Equal values may be shown once. Results filed as inconclusive are left out. For some assays here: Potency and affinity values are given separately. Activity calls are given as the source filed them. Unless noted, no rule for the calls is given here.

Tests used:
[1] = biological target: ATP-dependent translocase ABCB1 (Homo sapiens) (UniProt P08183); assay: MDR1 (ABCB1) efflux transporter inhibition, cell-based (AID 377; in the data active = fluorescence slope change above about 50%); conditions: MDR1-expressing cells, fluorescent substrate accumulation slope; stronger effect = higher value; concentration not given here
[2] = circadian clock period modulators, cell-based, LOPAC library, luminescence reporter (AID 2774); conditions: circadian reporter cells, at 7 µM, actives lie on both sides;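 also: values are relative to mean of DMSO wells on each plate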
[3] = hESC survival regulators, cell-based (AID 493140); conditions: human embryonic stem cell survival screen; stronger effect = higher value;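 also: cells exposed to compounds for four days before counting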
[4] = system: Hepatitis C virus NS3 helicase; assay: HCV NS3 helicase inhibitors, primary screen, biochemical, fluorescence polarization, LOPAC1280 library (AID 687035; in the data active = inhibition above about 37%); conditions: Purified HCV NS3 helicase, Cy5-dT15 ssDNA binding fluorescence polarization; stronger effect = higher value; concentration not given here
[5] = Cy5 fluorescence quenching or enhancement artefacts, artefact control for HCV NS3 helicase inhibitor project, biochemical, LOPAC1280 (AID 687037); conditions: Cy5-DNA-NS3h complex fluorescence interference counterscreen
[6] = modulation of C. elegans fzo-1 (AID 1259413);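 also: fzo-1 mutant C. elegans worms in liquid wells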; conditions: C. elegans fzo-1 modulator screen, mean read-out; stronger effect = higher value
[7] = system: Aerobactin synthetase IucA (Klebsiella pneumoniae, hypervirulent); assay: IucA enzyme inhibition, biochemical, LOPAC library, absorbance readout (AID 1346212); conditions: IucA enzyme assay, absorbance (OD) readout; stronger effect = lower value;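 tested at 8 µM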;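 also: 100% = no compound wells and 0% = no enzyme wells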
[8] = phospholipid biosynthesis inhibitors in animal cells, primary screen, cell-based, LOPAC library, screen 4 (AID 1347384); conditions: phospholipid biosynthesis inhibition screen, at 10 µM
F380Y = assay: modulators of BK channel variants, profiling panel, selectivity assay, cell-based, U2OS BacMam, thallium flux, beta subunits (AID 1259406;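 active = thallium flux through the channel raised or lowered by more than 3 SD from vehicle-only wells, actives on both sides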;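 also: initial slope of Thallos dye fluorescence rise after thallium is added; log ratio against the mean of 0.3% DMSO vehicle wells on the same plate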); conditions: at 30 µM
F380Y/beta1 = assay: as above; conditions: at 30 µM
F380Y/beta2Delta = assay: as above; conditions: at 30 µM
R275C = assay: as above; conditions: at 30 µM
R275C/beta1 = assay: as above; conditions: at 30 µM
R275C/beta2Delta = assay: as above; conditions: at 30 µM
R275C/Slo1WT/beta2 = assay: as above; conditions: at 30 µM
[9] = polyglutamine-triggered caspase-3 activation inhibitors, cell-based (AID 1583); conditions: polyglutamine-induced caspase-3 activation, cell assay; stronger effect = higher value;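 tested at 10 µM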
[10] = rescue of polyQ-huntingtin neuronal dysfunction in worms, whole organism, C. elegans mechanosensory neurons, N-terminal huntingtin (AID 1599); conditions: touch response, stronger effect = higher value
[11] = enhancers of glutamate uptake in motor neurons, MN-1 cell line (AID 1612); conditions: MN-1 motor neuron cells, stronger effect = higher value;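 also: tested at 1 µM final; 0% = mean of DMSO vehicle wells on each plate; positive means more glutamate uptake than control and negative means less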
[12] = reducers of polyQ inclusions in PC12 cells, cell-based, NGF-treated PC12, GFPQ80 (AID 1614); conditions: PC12 NGF-treated GFP-polyQ80 inclusion reduction;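 also: lower means fewer inclusions and 0 means no inclusions at all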
[13] = suppressors of polyglutamine aggregation in yeast, 75Q-TubH (AID 1616); conditions: S. cerevisiae 75Q-TubH polyglutamine aggregation suppression; stronger effect = higher value

ATP-dependent translocase ABCB1 (Homo sapiens), sequence (P08183 whole entry, looked up): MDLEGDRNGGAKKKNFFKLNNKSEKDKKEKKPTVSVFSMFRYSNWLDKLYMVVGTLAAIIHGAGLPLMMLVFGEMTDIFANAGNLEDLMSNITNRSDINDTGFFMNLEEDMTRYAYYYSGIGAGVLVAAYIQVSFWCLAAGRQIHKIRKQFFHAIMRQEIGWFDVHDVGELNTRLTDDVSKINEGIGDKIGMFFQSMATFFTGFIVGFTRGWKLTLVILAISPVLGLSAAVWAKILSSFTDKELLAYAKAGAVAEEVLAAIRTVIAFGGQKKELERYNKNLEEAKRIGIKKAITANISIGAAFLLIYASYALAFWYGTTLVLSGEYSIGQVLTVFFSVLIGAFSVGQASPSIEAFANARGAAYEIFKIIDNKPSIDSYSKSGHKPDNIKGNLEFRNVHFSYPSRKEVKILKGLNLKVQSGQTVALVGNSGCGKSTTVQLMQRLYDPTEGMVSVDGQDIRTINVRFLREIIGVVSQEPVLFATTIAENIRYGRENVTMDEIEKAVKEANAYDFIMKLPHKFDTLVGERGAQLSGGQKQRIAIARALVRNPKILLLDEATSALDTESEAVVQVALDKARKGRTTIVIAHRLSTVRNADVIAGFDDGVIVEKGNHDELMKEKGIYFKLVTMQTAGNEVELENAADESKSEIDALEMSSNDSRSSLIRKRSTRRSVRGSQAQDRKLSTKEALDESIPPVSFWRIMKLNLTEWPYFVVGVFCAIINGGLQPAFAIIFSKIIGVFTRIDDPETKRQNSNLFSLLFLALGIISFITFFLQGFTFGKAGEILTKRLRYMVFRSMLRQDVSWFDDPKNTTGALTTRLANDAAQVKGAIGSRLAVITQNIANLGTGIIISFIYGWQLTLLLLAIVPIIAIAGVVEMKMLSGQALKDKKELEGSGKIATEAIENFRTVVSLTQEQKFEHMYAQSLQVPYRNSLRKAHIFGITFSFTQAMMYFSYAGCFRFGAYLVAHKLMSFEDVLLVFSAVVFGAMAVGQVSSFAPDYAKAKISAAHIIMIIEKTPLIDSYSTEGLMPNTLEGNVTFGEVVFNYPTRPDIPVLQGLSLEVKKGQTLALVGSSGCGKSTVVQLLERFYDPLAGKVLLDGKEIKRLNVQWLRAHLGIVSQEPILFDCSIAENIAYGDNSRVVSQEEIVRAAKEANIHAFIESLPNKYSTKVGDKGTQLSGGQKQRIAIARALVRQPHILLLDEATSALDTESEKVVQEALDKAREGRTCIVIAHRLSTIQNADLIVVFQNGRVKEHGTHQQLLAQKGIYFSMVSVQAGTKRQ

CC(NC(C)(C)C)C(=O)c1cccc(Cl)c1 (configuration not stated)
fluorescence slope change [1]: 106% (active) | period change [2]: 0.18 h (inactive) | survival [3]: 16.8 (inactive) | inhibition [4]: -1% (inactive) | fluorescence ratio (interference) [5]: 1 (inactive) | mean signal [6]: 264 (inactive) | remaining activity [7]: 118% (inactive) | outcome [8]: inactive | log fold change Tl+ flux (F380Y): 0.0198 (inactive) and -0.0218 (inactive) | log fold change Tl+ flux (F380Y/beta1): -0.0211 (inactive) and 0.0228 (inactive) | log fold change Tl+ flux (F380Y/beta2Delta): -0.0525 (inactive) and 0.0137 (inactive) | log fold change Tl+ flux (R275C): -0.059 (inactive) and 0.00561 (inactive) | log fold change Tl+ flux (R275C/beta1): -0.0389 (inactive) and 0.036 (inactive) | log fold change Tl+ flux (R275C/beta2Delta): -0.014 (inactive) and 0.0171 (inactive) | log fold change Tl+ flux (R275C/Slo1WT/beta2): -0.0516 (inactive) and 0.0164 (inactive)

CN(C)[C@@H]1C(=O)C(C(N)=O)=C(O)[C@@]2(O)C(=O)C3=C(O)c4c(O)cccc4[C@@](C)(O)[C@H]3C[C@@H]12
fluorescence slope change [1]: 76.3% (active) | inhibition [9]: 61.6% | rescue above control [10]: -1.89 | glutamate uptake change [11]: 10.7% | inclusion score [12]: 0 | aggregation suppression score [13]: 0.769 | survival [3]: 22.6 (inactive) | mean signal [6]: 244 (inactive)

CCCC(C)(COC(N)=O)COC(=O)NC(C)C (configuration not stated)
fluorescence slope change [1]: 52.8% (active) | inhibition [9]: 17.5% | rescue above control [10]: 0.33 | glutamate uptake change [11]: 3.53% | inclusion score [12]: 2 | aggregation suppression score [13]: 1.4 | period change [2]: 0.065 h (inactive) | survival [3]: 11.2 (inactive) | inhibition [4]: -1% (inactive) | fluorescence ratio (interference) [5]: 1 (inactive) | mean signal [6]: 258 (inactive) | remaining activity [7]: 106% (inactive) | log fold change Tl+ flux (F380Y): 0.0133 (inactive) | log fold change Tl+ flux (F380Y/beta1): 0.0587 (inactive) | log fold change Tl+ flux (F380Y/beta2Delta): -0.0375 (inactive) | log fold change Tl+ flux (R275C): 0.0157 (inactive) | log fold change Tl+ flux (R275C/beta1): 0.044 (inactive) | log fold change Tl+ flux (R275C/beta2Delta): 0.0245 (inactive) | log fold change Tl+ flux (R275C/Slo1WT/beta2): 0.0148 (inactive)

C[C@@H]1C[C@@H]([C@H](O)CC2CC(=O)NC(=O)C2)C(=O)[C@@H](C)C1
fluorescence slope change [1]: 14.9% (inactive) | inhibition [9]: 22.7% | rescue above control [10]: -0.63 | glutamate uptake change [11]: -43.8% | aggregation suppression score [13]: 0.0281 | survival [3]: 0.417 (inactive)

O=C(O)c1nn(Cc2ccc(Cl)cc2Cl)c2ccccc12
period change [2]: -0.065 h (inactive) | inhibition [4]: -4% (inactive) | fluorescence ratio (interference) [5]: 1 (inactive) | remaining activity [7]: 110% (inactive) | outcome [8]: inactive

c1ccc2nc(N3CCNCC3)ccc2c1
fluorescence slope change [1]: 25.1% (inactive) | inhibition [9]: -24.6% | rescue above control [10]: -5.3 | glutamate uptake change [11]: -14.6% | inclusion score [12]: 2 | aggregation suppression score [13]: 1.33 | period change [2]: -0.04 h (inactive) | survival [3]: 8.75 (inactive) | remaining activity [7]: 114% (inactive)

CC(Cc1ccc(O)cc1)NCC(O)c1cc(O)cc(O)c1 (configuration not stated)
fluorescence slope change [1]: 108% (active) | inhibition [9]: 7.8% | rescue above control [10]: 3.16 | glutamate uptake change [11]: 0.39% | inclusion score [12]: 2 | aggregation suppression score [13]: 1.23 | period change [2]: 0.005 h (inactive) | survival [3]: 36.6 (inactive) | inhibition [4]: -3% (inactive) | fluorescence ratio (interference) [5]: 1 (inactive) | remaining activity [7]: 91.6% (inactive) | outcome [8]: inactive

Cc1ncc(CNC(=O)N(CCCl)N=O)c(N)n1
period change [2]: -0.065 h (inactive) | inhibition [4]: 2% (inactive) | fluorescence ratio (interference) [5]: 1 (inactive) | remaining activity [7]: 113% (inactive) | outcome [8]: inactive

Clc1ccc(CO/N=C(\Cn2ccnc2)c2ccc(Cl)cc2Cl)c(Cl)c1
mean signal [6]: 187 (inactive)

CN1C(=O)CCS(=O)(=O)C1c1ccc(Cl)cc1 (configuration not stated)
fluorescence slope change [1]: 29.1% (inactive) | inhibition [9]: 11.3% | rescue above control [10]: 10 | glutamate uptake change [11]: 3.58% | inclusion score [12]: 2 | aggregation suppression score [13]: 1.17 | period change [2]: 0.08 h (inactive) | survival [3]: 8 (inactive) | inhibition [4]: 0% (inactive) | fluorescence ratio (interference) [5]: 1 (inactive) | remaining activity [7]: 93.8% (inactive) | outcome [8]: inactive

CC(CCc1ccccc1)NC(C)C(O)c1ccc(O)cc1 (configuration not stated)
inhibition [9]: 5.61% | rescue above control [10]: 1.38 | glutamate uptake change [11]: -2.97% | inclusion score [12]: 2 | aggregation suppression score [13]: 1.46 | period change [2]: 0.06 h (inactive) | inhibition [4]: -5% (inactive) | fluorescence ratio (interference) [5]: 0.9 (inactive) | remaining activity [7]: 104% (inactive) | outcome [8]: inactive

O=C(CCCN1CCC2(CC1)C(=O)NCN2c1ccccc1)c1ccc(F)cc1
fluorescence slope change [1]: 202% (active) | inhibition [9]: -14.9% | rescue above control [10]: 4.9 | glutamate uptake change [11]: -22.8% | inclusion score [12]: 2 | aggregation suppression score [13]: 1.1 | period change [2]: 0.035 h (inactive) | survival [3]: 7.92 (inactive) | fluorescence ratio (interference) [5]: 1 (inactive) | remaining activity [7]: 121% (inactive) | outcome [8]: inactive

O=c1[nH]oc2c1CCNC2
inhibition [9]: 9.73% | rescue above control [10]: -2.56 | glutamate uptake change [11]: 5.07% | inclusion score [12]: 2 | aggregation suppression score [13]: 1.43 | period change [2]: 0.075 h (inactive) | survival [3]: 19.5 (inactive) | inhibition [4]: -5% (inactive) | fluorescence ratio (interference) [5]: 1 (inactive) | remaining activity [7]: 100% (inactive) | outcome [8]: inactive

COc1ccc(OC)c(C(O)C(C)N)c1 (configuration not stated)
period change [2]: 0.08 h (inactive) | survival [3]: 3.58 (inactive) | inhibition [4]: -2% (inactive) | fluorescence ratio (interference) [5]: 1 (inactive) | remaining activity [7]: 112% (inactive) | outcome [8]: inactive

COC(=O)C1=CCCN(C)C1
inhibition [9]: 15.1% | rescue above control [10]: 4.32 | glutamate uptake change [11]: 13.8% | inclusion score [12]: 2 | aggregation suppression score [13]: 1.35 | period change [2]: -0.175 h (inactive) | survival [3]: 7.67 (inactive) | inhibition [4]: 0% (inactive) | fluorescence ratio (interference) [5]: 1 (inactive) | remaining activity [7]: 111% (inactive) | outcome [8]: inactive

C=C(C)[C@H]1Cc2c(ccc3c2O[C@@H]2COc4cc(OC)c(OC)cc4[C@@H]2C3=O)O1
fluorescence slope change [1]: 63.7% (active) | inhibition [9]: 5.88% | rescue above control [10]: 0 | glutamate uptake change [11]: -44.7% | inclusion score [12]: 2 | aggregation suppression score [13]: 0.895 | period change [2]: -1.31 h (inactive) | inhibition [4]: -1% (inactive) | fluorescence ratio (interference) [5]: 1 (inactive) | remaining activity [7]: 78.1% (inactive) | outcome [8]: inactive
